PBM binding z-score data for 16 sequences are collected here from the supplement of paper PMC6555819.

Assay in all cases: PBM binding z-score (relative to random genomic background probes); higher = stronger binding; sequences stand for … in GC…GCGATTGACAGCGTAGAATGAAGG
Assay [1] deals with RARb homodimer (NR concentration 270 nM). The gist of the method: (§1)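 Antibodies against each partner of ligand-free nuclear receptor dimers (one per run) detected binding on custom Agilent 4×180K protein-binding microarrays after 1 h incubation. The double-stranded probes had 34-nt variable regions carrying direct-repeat seeds, single-nucleotide variants, half-site ablations and random human genomic background sequences. Binding z-scores, from regression-normalized fluorescence, use the random background probes as reference.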

Assay [2] has as its system RARg:RXRa (NR concentration 270 nM, RXRa partner concentration 90 nM). The method in brief:
as §1

The subject of assay [3] is RARg homodimer (NR concentration 270 nM). The gist of the method:
as §1

Assay [4] deals with RXRa DBDmut IVT, anti-RXR (DBD mutation: RXRa K156A/R161A, NR concentration 90 nM). The method in brief:
as §1

Assay [5] concerns RXRa homodimer (NR concentration 180 nM). The method in brief: as §1
In assay [6] the test system is THRa:RXRa (NR concentration 90 nM, RXRa partner concentration 90 nM). The method in brief: as §1
For assay [7], the system named is THRa homodimer (NR concentration 90 nM). The method in brief: as §1
Assay [8] deals with VDR:RXRa (NR concentration 270 nM, RXRa partner concentration 90 nM). The gist of the method:
as §1

For assay [9], the system named is VDR homodimer (NR concentration 270 nM). The gist of the method:
as §1

Take TAGCCTAGGTCATTGGGCCAGTAAAGTACGCATC: the PBM binding z-score in assay [1] stood at 2.78; in [2], 3.91; in assay [3] it was 4.25; in [4] it was 1.61; in assay [5], 3.1; in assay [6] it was 2.69. Further, the PBM binding z-score in assay [7] was 0.775; in assay [8], 2.08; in [9], 1.48.
For CCGACTGGGTCAAGGTTACCATAACGCACAGCCA, the PBM binding z-score in [1] stood at 3.15; in [2], 3.98; in [3], 4.05; in assay [4] it was 0.852; in [5] it was 3.59; in assay [6], 2.83. Further, the PBM binding z-score in assay [7] stood at 1.51; in assay [8], 2.05; in assay [9], 1.02.
In the case of CGTCCAAGGTCAGCAGCTCAGTGAAAGCGACGTG, the PBM binding z-score in assay [1] was 3.86; in [2], 5.03; in assay [3], 5.8; in assay [4], 2.64; in assay [5], 4.07; in assay [6] it was 3.44. The PBM binding z-score in assay [7] stood at 1.99; in assay [8], 2.09; in assay [9], 0.868.
In the case of ATAGACAGGTGATGAAGGTAACTCAGGCTATCAT, the PBM binding z-score in assay [1] was 0.392; in assay [2], 0.0804; in [3], 0.356; in [4] it was -0.779; in assay [5], 0.265; in [6] it was 0.901. For the same sequence, the PBM binding z-score in assay [7] was 0.156; in [8], 0.166; in assay [9] it was -0.14.
As for TCTTGTAGATCAAGCAGGTTAAGTAAGCCTGAGT, the PBM binding z-score in assay [1] is 0.0988; in [2], -0.201; in assay [3], -0.463; in assay [4] it was 0.439; in [5], 0.0943; in [6], 0.33. The figures for the PBM binding z-score in assay [7], in assay [8] and in assay [9] were -0.503, 0.507 and -0.0277, respectively.
In the case of TGAATGAGGTTATAAGACCAGGGAACGTTGCAAA, the PBM binding z-score in assay [1] stood at 0.0287; in assay [2] it was 1.39; in assay [3] it was 0.814; in assay [4], 0.698; in [5] it was 1.99; in assay [6] it was 1.77. In addition, the figures for the PBM binding z-score in assay [7], in [8] and in assay [9] were -0.0902, 0.916 and 0.336, respectively.
As to TGAATGAGGTTAAAGATCAGGGTACGTGGCGTCG, the PBM binding z-score in [1] turned out to be 1.27; in assay [2], 2.36; in assay [3], 1.42; in [4], 1.41; in [5], 3.5; in assay [6], 2.78. The PBM binding z-score in assay [7] was 0.878; in [8], 2.38; in assay [9], 1.25.
Regarding ATCTCTGGGTAACCAAGTTCAGTGAATGCCGAAC, the PBM binding z-score in [1] is 1.28; in assay [2], 0.665; in assay [3], 0.596; in assay [4] it was 0.665; in assay [5] it was 0.412; in assay [6] it was 1.46. Moreover, the PBM binding z-score in [7] was found to be 0.335; in [8], 4.32; in assay [9] it was 2.64.
Regarding ACTCGGCGGACAAAGGTCAGAGCTACGCCAGTGA, the PBM binding z-score in assay [1] came to 4.19; in [2], 5.15; in assay [3] it was 4.72; in assay [4], 0.437; in assay [5], 4.46; in [6], 2.39. For the same sequence, the figures for the PBM binding z-score in [7], in assay [8] and in [9] were 0.00347, 2.44 and 0.793, respectively.
In the case of CAAACTAGGTCACGGTCAAAGTCGGTTTGTGCCA, the PBM binding z-score stood at 4.62 in assay [1]; 4.99 in assay [2]; 5.89 in assay [3]; 2.12 in [4]; 3.82 in [5]; 3.94 in assay [6]. Further, the PBM binding z-score in [7] was 2.34; in assay [8] it was 3.33; in assay [9] it was 1.7.
Turning to CCTACTGGGCCAACGGTCATTGATTCCAATGCTC, the PBM binding z-score in [1] is 1.45; in [2], 0.293; in assay [3] it was 0.841; in assay [4] it was -0.454; in assay [5], -0.191; in assay [6], -0.306. Moreover, the PBM binding z-score is -0.382 in assay [7], -0.502 in assay [8] and -0.141 in assay [9].
Regarding CGAACTAGGTCAAGGACATTGAATCTCCGCACGC, the PBM binding z-score in [1] was determined as 3.12; in assay [2] it was 3.91; in assay [3], 4.46; in [4] it was 1.62; in assay [5], 2.91; in [6], 3.16. Moreover, the PBM binding z-score in assay [7] is 2.43; in [8], 1.73; in assay [9], 1.13.
Consider GCAGACAGGTCAAACGCAGGTAACTCAGGGTGGC, for which the PBM binding z-score in [1] stood at 2.7; in assay [2], 5.58; in [3], 4.53; in assay [4] it was 2.16; in assay [5] it was 4.65; in assay [6], 3.23. Besides, the PBM binding z-score is -0.195 in [7], 3 in assay [8] and 0.795 in assay [9].
Take TCATATACGTAAAGGTGAAAGTCGAACGATATGA: the PBM binding z-score in assay [1] was 1.53; in assay [2] it was 1.65; in [3] it was 1.22; in assay [4] it was 0.638; in assay [5], 2.1; in assay [6], 1.13. Further, the figures for the PBM binding z-score in [7], in assay [8] and in assay [9] were -0.853, 1.05 and -0.424, respectively.
For ATCGAAAGGTCGTAAGGTGAGTATACAGAAAGGC, the PBM binding z-score in [1] was found to be 3.06; in assay [2] it was 4.61; in [3], 3.87; in assay [4] it was 1.72; in assay [5], 5.29; in assay [6] it was 3.35. For the same sequence, the results for the PBM binding z-score in [7], in [8] and in assay [9] were 1.64, 3.26 and 1.24, respectively.
Turning to ATCTCTAGGTAAAGTTCCGTGAAAGATCGATAGA, the PBM binding z-score was -0.0472 in [1]; 0.28 in [2]; 0.381 in [3]; 0.35 in [4]; 0.0302 in assay [5]; 0.529 in assay [6]. Moreover, the results for the PBM binding z-score in assay [7], in assay [8] and in assay [9] were 0.224, 0.335 and 0.431, respectively.
